# Reference: PubChem BioAssay (EPA / NIEHS)
# The source made the active and inactive calls. Rule for the calls: active = hit-call score of the fitted dose curve at least 0.9, where 1 is the maximum; inactive = score below 0.9.
# Read-out: Tumor necrosis factor receptor superfamily member 6 (Homo sapiens) (UniProt P25445)
# Assay: LTEA_HepaRG_FAS: Life Technologies and Expression Analysis (LTEA) Assay for Fas cell surface death receptor (FAS) using HepaRG (AID 2283447)
# Conditions: mRNA level, 48 h; actives raise or lower the signal
# Procedure: LTEA_HepaRG is a cell based, multiplexed-readout assay that uses HepaRG, a human liver cell line, with measurements taken at 48 hours after chemical dosing on a 96-well plate.LTEA_HepaRG_FAS is one of 102 assay component(s) measured in the LTEA HepaRG cell culture assay. It is a marker of Cell proliferation, survival, death.Data from the assay component LTEA_HepaRG_FAS was analyzed into 1 endpoint. This assay endpoint, LTEA_HepaRG_FAS, was analyzed with bidirectional fitting relative to DMSO as the negative control and baseline of activity. Using a type of inducible reporter, measures of mRNA induction for gain or loss-of-signal activity can be used to understand regulation of transcription factor activity. To generalize the intended target to other relatable targets, this assay endpoint is annotated to the cytokine receptor intended target family, where the subfamily is TNF receptor.
# A total of 1060 chemcials from the ToxCast library were tested in eight-point concentration-response experiments. Cell culture and cytotoxicity assays were conducted at Thermo Fisher Scientific's Custom Services facility (Madison, WI). A single lot of human HepaRG cells (Thermo Fisher Scientific, Frederick, MD) was used for the cell culture experiments. 96-well format collagen type I coated plates of human HepaRG cells were prepared using established methods. Briefly, cryopreserved HepaRG cells were thawed, plated at a density of approximately 100,000 cells/well in HepaRG Thaw, Plate, and General Purpose media (HPRG770, Thermo Fisher Scientific), and incubated for 48 hours. 0.5% DMSO was selected as vehicle control to balance the requisite need of DMSO in HepaRG cultures to maintain differentiation (for example, baseline metabolism, proportions of hepatocytes vs. cholangiocytes), while enabling further hepatic receptor pathway activation (for example, PXR and CAR) in response to chemical exposure. 48 hours after plating, the culture medium was replaced with HepaRG Serum-Free Incudtion Media. Cells were exposed to each test chemical in duplicate and maintained in CO2 incubators for another 48 hours. Chemical plates were thawed to room temperature and 200x concentrations of treatment groups were prepared. 8-point conentration-reponse curves were made with the highest exposure at 100 uM, followed by half-log dilutions, all in 0.5% DMSO. Each test plate contained variouse controls, induction positive controls (1mM phenobarbital), cytotoxicity positive controls ([…] aflatoxin B1), vehicle controls (0.5% DMSO), and total lysis controls (0.5% DMSO). Cell morphology images were taken using an Essen IncuCyte FLR automated microscope, with six 96-well plates imaged in about 24 minutes. Images were captured and exported and JPEG files. Spent culture media was transfered to black-well plates for the LDH assay, and remaining media was sorted at -80 C for later use. Cells were treated with RLT buffer and frozen until shipped for gene expression analysis. Total RNA was isolated from the cell suspension in 75 uL of Buffer RLT (Qiagen, Germantown, MD 20874) by Quintiles/Expression Analysis (Durham, NC) using a custom isolation procedure. Total RNA from each plate well was transferred to a preamplification plate. Fluidigm's 96.96 Dynamic ArrayTM (Fluidigm, Amsterdam, the Netherlands) technology was used for gene expression analyses by quantitative reverse transcription polymerase chain reaction (qRT-PCR, performed by Quintiles/Expression Analysis, Durham, NC)89. Standard TaqManTM Assays (Applied Biosystems/ThermoFisher Scientific, Foster City, CA) were used to assess the expression of 93 genes selected based on their selectivity and sensitivity to important hepatic receptors known to be modulated by environmental chemicals; importance in human hepatocyte functionality; and hepatotoxicity. […]
SMILES,outcome,AC50
O=[N+]([O-])c1c(Cl)c(Cl)c(Cl)c(Cl)c1Cl,inactive,–
C[C@H]1[C@H](c2ccc(Cl)cc2)SC(=O)N1C(=O)NC1CCCCC1,–,90.5 µM (active)
CCc1ccc(C(=O)NN(C(=O)c2cc(C)cc(C)c2)C(C)(C)C)cc1,inactive,–
CCOC1Oc2ccc(OS(C)(=O)=O)cc2C1(C)C (stereo not given),inactive,–
CNC(=O)Oc1cccc(N=CN(C)C)c1,inactive,–
CCC(C)Nc1c([N+](=O)[O-])cc(C(C)(C)C)cc1[N+](=O)[O-] (stereo not given),inactive,–
CCCN(CCOc1c(Cl)cc(Cl)cc1Cl)C(=O)n1ccnc1,inactive,–
CNC(=O)/C=C(\C)OP(=O)(OC)OC,inactive,–
CCC(C)(C)C(=O)OC1=C(c2ccc(Cl)cc2Cl)C(=O)OC12CCCCC2,inactive,–
ClC1C(Cl)C(Cl)C(Cl)C(Cl)C1Cl (stereo not given),inactive,–
OCCOc1ccccc1,inactive,–
CC1(C)C(C=C(Cl)Cl)C1C(=O)OC(C#N)c1ccc(F)c(Oc2ccccc2)c1 (stereo not given),inactive,–
N#Cc1c(Cl)c(Cl)c(Cl)c(C#N)c1Cl,inactive,–
C#CCN1C(=O)COc2cc(F)c(N3C(=O)C4=C(CCCC4)C3=O)cc21,inactive,–
CC1(c2ccc(Oc3ccccc3)cc2)OC(=O)N(Nc2ccccc2)C1=O (stereo not given),–,1.02 µM (active)
Oc1cc(Cl)ccc1Oc1ccc(Cl)cc1Cl,inactive,–
Cc1[nH]c(=O)n(C(C)(C)C)c(=O)c1Cl,inactive,–
COP(=O)(OC)OC=C(Cl)Cl,inactive,–
CCOCN(C(=O)CCl)c1c(C)cccc1CC,inactive,–
O=C(O)COc1ccc(Cl)cc1Cl,inactive,–

SMILES,outcome,AC50
CCN(CC)C(=O)SCc1ccc(Cl)cc1,inactive,–
N#CN,inactive,–
O=[N+]([O-])/N=C1\NCCN1Cc1ccc(Cl)nc1,inactive,–
O=S1OCC2C(CO1)C1(Cl)C(Cl)=C(Cl)C2(Cl)C1(Cl)Cl (stereo not given),inactive,–
Clc1ccccc1-c1nnc(-c2ccccc2Cl)nn1,inactive,–
CNC(=O)Oc1ccccc1OC(C)C,inactive,–
CCCN(CCC)c1c([N+](=O)[O-])cc(C(F)(F)F)cc1[N+](=O)[O-],inactive,–
O=C(O)C(F)(F)C(F)(F)C(F)(F)C(F)(F)C(F)(F)C(F)(F)C(F)(F)F,inactive,–
O=C(NC(=O)c1c(F)cccc1F)Nc1ccc(OC(F)(F)C(F)OC(F)(F)F)c(Cl)c1 (stereo not given),inactive,–
CC(C)(C)C(O)C(Oc1ccc(Cl)cc1)n1cncn1 (stereo not given),inactive,–
CC(C)N(C(=O)COc1nnc(C(F)(F)F)s1)c1ccc(F)cc1,inactive,–
O=S(=O)(O)C(F)(F)C(F)(F)C(F)(F)C(F)(F)C(F)(F)C(F)(F)C(F)(F)C(F)(F)F,inactive,–
CCC(C)(NC(=O)c1cc(Cl)c(C)c(Cl)c1)C(=O)CCl (stereo not given),–,92.4 µM (active)
CC(C)(C)C(O)/C(=C\c1ccc(Cl)cc1Cl)n1cncn1 (stereo not given),inactive,–
CNC(=O)CSP(=S)(OC)OC,inactive,–
O=C(O)CCCOc1ccc(Cl)cc1Cl,inactive,–
COc1nn(CSP(=S)(OC)OC)c(=O)s1,inactive,–
O=C(Nc1ccccc1)Nc1cnns1,inactive,–
Oc1ccc(Cl)cc1Cc1ccccc1,inactive,–
O=C1c2ccccc2C(=O)N1SC(Cl)(Cl)Cl,inactive,–
